# Assay outcomes from PubChem BioAssay.
# HCMV antiviral – qHTS Assay for inhibitors of the human cytomegalovirus (HCMV); activity change, negative = inhibition, % at 57.5 µM; hit rate 4.5% among 410,000; HFF cells, HCMV-luciferase reporter, 72 h; hits give low values; in the data active = activity change below about -60%; inconclusive = no clear call, values can overlap the other calls; inactive = above about -39%
#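 Steps: HFFs plated, 16 h 37C; compounds added; HCMV-luciferase added to MOI 1 PFU/cell; 72 h 37C; OneGlo reagent, 5 min room temperature; luminescence read, normalized to controls.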
# Marburg entry inh – qHTS for inhibitors of binding or entry into cells for Marburg Virus; Marburg virus pseudotyped entry inhibition, cell reporter; Potency, µM (top dose mostly 37.8 µM), hits mostly inhibitors; hit rate 1.8% among 300,000; calls by dose curve; tested in HEK293 cells
# Pf growth 96h – Primary qHTS for delayed death inhibitors of the malarial parasite plastid, 96 hour incubation; hit rate 6.9% among 320,000; Potency, µM (highest dose often 28.7 µM), hits mostly inhibitors; AID 504834, 2011; P. falciparum luciferase reporter growth, 96 h
#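 Erythrocytes infected with luciferase-expressing P. falciparum were dispensed at 2% hematocrit and 0.05% parasitemia (final), then incubated with compounds 96 hours at 37 C in 5% CO2. Luminescence after detection reagent addition reported growth.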
# Lassa entry inh – qHTS for Inhibitors of binding or entry into cells for Lassa Virus; Potency, µM (series often up to 37.9 µM), hits mostly inhibitors; hit rate 1.2% among 300,000; AID 540256, 2011; Lassa virus pseudotype entry inhibition, cell reporter; calls by dose curve; tested in HEK293 cells; also: nearly all actives have a fitted effect of over 50% in size
# HCV inhibitor – qHTS Assay for Inhibitors of Hepatitis C Virus (HCV). Potency, µM (titrated, usually from 41.8 µM), actives largely listed as inhibitors. Huh7.5.1 HCVcc-Cre infection, luciferase reporter, 44 h. hit rate 3.4% among 340,000
#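 Compounds are dispensed onto cells plated 4 h earlier at 1,000 per well, with HCVcc-Cre virus (about 0.5 moi) added next. Following 44 h of culture, luminescent signal is measured for 15 sec after 15 min with substrate at room temperature.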
# Pf growth 48h – Primary qHTS for delayed death inhibitors of the malarial parasite plastid, 48 hour incubation | P. falciparum luciferase growth in erythrocytes, 48 h | AID 504832, 2011 | hit rate 5.9% among 310,000 | Potency, µM (highest dose often 28.7 µM), actives largely listed as inhibitors
#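 Luciferase-expressing P. falciparum in infected erythrocytes (2% hematocrit, 0.1% parasitemia final) in RPMI 1640/0.5% Albumax were exposed to compound for 48 hours at 37 C, 5% CO2; growth read as luminescence.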
# G2M arrest HeLa – Cell cycle validation with wells to cells screening paradigm; Potency, µM, usual class: inhibitors; shares compounds with Marburg entry inh; HeLa cell cycle G2/M arrest, Hoechst DNA content imaging; hit rate 60% among 25
# WI-38 tox – High Content Assay for Compounds that inhibit the Assembly of the Perinucleolar Compartment: WI-38 Cytotoxicity; shares compounds with Marburg entry inh; WI-38 normal lung fibroblasts, ATPLite luminescence ATP viability, 24 h; Potency, µM (top dose mostly 46.1 µM), actives largely listed as inhibitors; 120 tested, under 10 active
# PNC inh conf – High Content Assay for Compounds that inhibit the Assembly of the Perinucleolar Compartment: Confirmation of PNC Inhibition. shares compounds with Marburg entry inh. PC3M PTB-GFP, PNC prevalence imaging, 16 h. Potency, µM (doses to about 46.1 µM), usual class: inhibitors. hit rate 50% among 120
# PC3M casp3-7 – High Content Assay for Compounds that inhibit the Assembly of the Perinucleolar Compartment: PC3M Caspase 3/7 Activation. shares compounds with Marburg entry inh. PC3M-GFP caspase 3/7 activation, luminescence, 24 h. activity change, positive = activation, % at 46.1 µM. 120 tested, under 10 active. AID 2731, 2010
# A number is an active result; - = inactive; ? = inconclusive; . = not tested or not shown; [ ] = remark or other dose. Hits are enriched below; roughly 14% of the tested compounds scored in any of these assays. Unless noted, calls follow the shape of the dose curve; as a rule, active = well fitted curve in the direction sought with a large enough effect; inconclusive = small, poorly fitted or top-dose-only effect, or another doubt; inactive = no such curve, though single readings can be large; an effect the other way counts as inactive or inconclusive.
SMILES,HCMV antiviral,Marburg entry inh,Pf growth 96h,Lassa entry inh,HCV inhibitor,Pf growth 48h,WI-38 tox,PNC inh conf,PC3M casp3-7,others
Cc1cc(C(=O)NNC(=O)c2ccc(Cl)cc2Cl)c(C)o1,-,-,-,-,-,-,.,.,.,
CSc1nc2sc3c(c2c(=O)n1-c1ccc(C)cc1)CCCC3,-,.,.,-,.,.,.,.,.,
O=C(O)c1nn(CC(=O)N(C2CCCCC2)C2CCCCC2)c(=O)c2ccccc12,-,-,-,-,?,-,.,.,.,
COc1ccc(C(=O)Nc2nc3c(s2)CCCC3)cc1S(=O)(=O)N1CCCc2ccccc21,-66,?,10µM,?,?,13µM,-,5µM,-,
CN(C)c1nc(OCCNC(=O)COc2ccccc2Cl)nc(N(C)C)n1,-,-,?,-,?,?,-,?,-,
COC(=O)c1c(-c2ccccc2)csc1NC(=O)c1c(-c2ccccc2)noc1C,-79,1µM,?,0.89µM,?,13µM,-,4µM,-,
COc1cc(C(=O)Oc2ccc3ccc(O)cc3c2)cc(OC)c1OC,-,.,-,.,-,-,.,.,.,
COc1cccc(CNc2cccc3cccnc23)c1O,-,-,?,-,-,-,-,-,-,
COc1cc([C@@H]2c3cc4c(cc3[C@H](O)C3COC(=O)[C@@H]32)OCO4)cc(OC)c1OC (stereo not given in full),.,?,.,?,.,.,.,.,.,G2M arrest HeLa=0.022
CCOc1ccc(/C=C/C(=O)c2ccccc2)cc1,-,.,-,.,-,-,.,.,.,
COc1ccc(C(O)Cn2c(=N)n(CCCN(C)C)c3ccccc32)cc1 (stereo not given),-,?,?,-,-,?,.,.,.,
Cc1ccc(Cn2c(C)c(CNC(C)c3ccccc3)c(C(=O)O)c2C)cc1 (stereo not given),-,?,.,-,.,.,.,.,.,
COc1cc(NC(=S)NC(=O)c2ccc(C(C)(C)C)cc2)ccc1NC(=O)c1cccs1,-97,?,?,1µM,?,?,-,4µM,-,
O=[N+]([O-])c1cc(/C=N/Nc2nc3ccccc3[nH]2)c(O)cc1O,-99,8.9µM,-,10µM,?,2.1µM,-,28µM,-,
C=CCN=c1scc(-c2ccccc2)n1/N=C/c1ccccn1,-99,2.8µM,?,?,14µM,-,?,2µM,-,
c1ccc2c(c1)[nH]c1cnccc12,-,-,-,-,?,-,.,.,.,
O=C(Cc1cccs1)Nc1nc2c(s1)CCCC2,-73,0.58µM,-,2.6µM,?,-,-,8.9µM,-,
CCN=c1scc(-c2ccccc2)n1/N=C/c1ccccn1,.,?,-,1.5µM,?,-,16µM,4µM,-,
CC(C)(C)c1nc(SCC(=O)Nc2nc3c(s2)CCCC3)c2ccccc2n1,-61,1µM,?,1µM,?,1.2µM,-,7.1µM,-,
Nc1cccc2nc3ccccc3cc12,.,.,?,.,-,.,-,?,?,
Nc1nc(N)nc(Cc2ccccc2O)n1,-,.,?,.,-,-,.,.,.,
O=c1[nH]cnc2c1C(c1ccccc1[N+](=O)[O-])c1c(nc[nH]c1=O)O2,-,-,.,-,-,-,?,-,-,
Nc1ccn(C(C=O)CC(C=O)CO)c(=O)n1 (stereo not given),-,.,.,.,.,.,.,.,.,
C[C@]12Cc3cn4c(nc3C=C1CCC1C2CC[C@@]2(C)[C@H]1CC[C@@]2(O)C#N)nc1ccccc14 (stereo not given in full),.,10µM,.,5.2µM,.,.,.,.,.,G2M arrest HeLa=?
CCOc1ccc(CN(C)CC(=O)Nc2cc(OC)c([N+](=O)[O-])cc2C)cc1,-,-,?,-,-,-,-,-,-,
SMILES,HCMV antiviral,Marburg entry inh,Pf growth 96h,Lassa entry inh,HCV inhibitor,Pf growth 48h,WI-38 tox,PNC inh conf,PC3M casp3-7,others
N=c1n(CCO)c2ccccc2n1CCOc1ccc(Cl)cc1Cl,-,-,-,.,?,.,.,.,.,
O=C(Cn1c(=O)oc2cc(S(=O)(=O)N3CCCC3)ccc21)Nc1ccccn1,-,.,.,.,.,.,.,.,.,
CCC/C=N/NC(=O)c1ccccc1O,-,?,-,-,-,-,.,.,.,
Cc1ccccc1C(=O)NNC(=S)Nc1cccc(C(F)(F)F)c1,-,?,?,?,?,-,-,-,-,
Cc1c(NC(=O)c2cccc3c(Cl)cccc23)cccc1-c1nc2ccccc2o1,-,-,.,?,.,.,.,.,.,
O=C(NCc1ccco1)C1CCN(Cc2ccc(F)cc2)CC1,-,-,?,-,-,.,-,-,-,
COC(=O)c1sc2cccc(F)c2c1S(=O)(=O)Nc1cc(OC)cc(OC)c1,-,.,.,-,.,.,.,.,.,
C=CCNC(=S)N/N=C(\C)c1ccccn1,-103,0.26µM,0.0029µM,0.21µM,-,.,-,5µM,-,
O=C(CN1CCSC1=O)N1CCN(S(=O)(=O)c2ccccc2)CC1,-,.,-,.,-,-,.,.,.,
CC(C)CN1C(=O)CN(S(C)(=O)=O)CC1(C)C(=O)NC(C)C (stereo not given),-,.,.,.,.,.,.,.,.,
O=C(N/N=C/c1c(O)ccc2ccccc12)c1cccc(C(F)(F)F)c1,-105,2.6µM,2.6µM,?,?,3.7µM,-,?,-,
O=C(Nc1cc(Cl)ccc1Oc1ccccc1)c1ccccc1F,-,-,-,-,-,?,.,.,.,
CN(C)CCCn1c(=O)n(CCc2ccccc2)c(=O)c2c3c(sc21)CCCCC3,-,.,?,.,-,?,.,.,.,
Cc1cc(C(=O)Cn2nnc3ccccc3c2=O)c(C)n1-c1ccccc1F,-87,3.2µM,.,1.1µM,?,-,14µM,4.5µM,-,
CSc1nnc2c3ccccc3n(CCc3ccccc3)c2n1,-98,0.58µM,?,1µM,?,?,-,5µM,-,
CN(C)c1ccc(-c2ccnc3c2CC(C)(C(=O)NCc2ccncc2)O3)cc1 (stereo not given),-,.,.,.,.,.,.,.,.,
CN(C)CCCN(CCCNC(=O)/C=N\O)Cc1ccccc1,.,-,.,.,.,.,.,.,.,
Cc1cccc(C(=O)Nc2ccc(Cl)cc2C(=O)c2ccccc2)c1,-,-,?,-,-,?,.,.,.,
Cc1c2ccncc2c(C)c2c1[nH]c1ccccc12,.,4.1µM,1µM,6.5µM,?,1µM,-,?,-,G2M arrest HeLa=?
CCOC(=O)N1CCN(C(=O)COC(=O)CNC(=O)c2ccc(OCC)c(OCC)c2)CC1,-,-,-,-,?,-,.,.,.,
CCOC(=O)Cn1c(-c2nonc2NC(=O)c2ccccc2F)nc2ccccc21,-98,0.28µM,.,0.28µM,?,.,?,4.5µM,-,
